High-throughput results: PubChem BioAssay, National Center for Advancing Translational Sciences (NCATS)
Rows were chosen to be rich in hits. Some 11% of all compounds tested hit in one or more screens of this group.
Sm TGR block = blocks Schistosoma mansoni thioredoxin glutathione reductase | Q962Y6 | 3% of 360,000 active | Potency, µM (series often up to 114 µM), hits mostly inhibitors | purified TGR, DTNB reduction, TNB absorbance 405 nm; also: nearly all actives have a fitted effect of over 60% in size
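First, TGR (20 nM dispensed) and NADPH were mixed with compound. Second, a 15 min room-temperature incubation followed. Third, further NADPH and then DTNB were added to start the reaction. Finally, TNB absorbance was monitored kinetically.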
AMA1-RON2 inh = disrupts binding of P. falciparum AMA1 to RON2; AlphaScreen AMA1-biotinylated RON2 peptide binding; Potency, µM (series often up to 58.2 µM), actives largely listed as inhibitors; 0.2% of 360,000 active; AID 720542; also: nearly all actives have a fitted effect of over 45% in size
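AMA1 (3D7) with his tag at 25 nM final met compounds first, then biotinylated RON2 peptide at 25 nM; detection used donor plus acceptor beads, 10 µg/mL apiece, read by AlphaScreen after 30 min at room temperature.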
Pf growth 48h = inhibits P. falciparum growth in the first generation, 48 h | P. falciparum luciferase growth in erythrocytes, 48 h | Potency, µM (doses to about 28.7 µM), actives largely listed as inhibitors | 5.9% of 310,000 active | AID 504832
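Here the parasites carry a stable luciferase gene and grow inside erythrocytes in Albumax-based RPMI medium with compound for one erythrocytic cycle. Activity is scored as loss of luminescent signal.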
NS1 inh = inhibitors of influenza NS1 protein function. Potency, µM (highest dose often 46.1 µM). 0.4% of 270,000 active; calls by dose curve; also: actives are rising curves; nearly all actives have a fitted effect of over 50% in size
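Growth recovery, yeast-based: influenza A NS1 expressed in S. cerevisiae causes slow growth, and suppressors are detected by OD600. The parent strain without NS1 is used as positive control.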
Pf growth 96h = P. falciparum growth inhibition at 96 hour, primary screen for plastid delayed-death inhibitors; P. falciparum luciferase reporter growth, 96 h; 6.9% of 320,000 active; Potency, µM (highest dose often 28.7 µM), most hits filed as inhibitors
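Compounds incubated with erythrocytes infected by luciferase-expressing P. falciparum (2% hematocrit, 0.05% parasitemia final) for 96 hours, 37 C in 5% CO2. Growth inhibition scored as decreased luciferase luminescence.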
Each line names hits and unclear results; the compound was inactive in the other large screens; ! = a repeat was not active. Unless noted, calls follow the shape of the dose curve; as a rule, active = well fitted curve in the direction sought with a large enough effect; inconclusive = small, poorly fitted or top-dose-only effect, or another doubt; inactive = no such curve, though single readings can be large; an effect the other way counts as inactive or inconclusive.

CCS(=O)(=O)N1CCC(C(=O)NCCCN2CCC(Cc3ccccc3)CC2)CC1	Pf growth 96h 9.3µM
Cn1nc(-c2ccc(N3CCOCC3)c(NC(=O)COc3ccccc3)c2)c2ccccc2c1=O	none (no result: Sm TGR block, AMA1-RON2 inh, Pf growth 48h, Pf growth 96h)
COC(=O)c1cc(=O)n2c(sc3ccccc32)c1C#N	none
O=C(NC1CCCC1)C(c1ccncc1)N(C(=O)c1ccco1)c1ccccc1 (stereo not given)	none
COc1cc(/C=N/NC(=O)COc2cccc(F)c2)ccc1OS(=O)(=O)c1ccc(C)cc1	Pf growth 48h inconclusive, NS1 inh inconclusive, Pf growth 96h 8.3µM
COc1cc(OC)c(NC(=O)N2CCSc3ccccc32)cc1Cl	none (no result: AMA1-RON2 inh, Pf growth 48h, NS1 inh, Pf growth 96h)
CC(c1nnc(SCC(=O)Nc2cc([N+](=O)[O-])ccc2F)n1Cc1ccccc1)N(C)C (stereo not given)	Pf growth 48h 8.3µM, NS1 inh inconclusive, Pf growth 96h 5.2µM
CCOc1ccc(C2NCCc3cc(OC)c(OC)cc32)cc1OC (stereo not given)	none
CCc1ccc(-c2cc(-c3n[nH]c(=S)n3CC)c3ccccc3n2)cc1	Pf growth 48h inconclusive, Pf growth 96h 2.94µM (no result: AMA1-RON2 inh)
OCC(O)CSc1nc(-c2ccccc2)nc2c1CCC2 (stereo not given)	none
O=C(NCC1OCCc2ccccc21)c1cc(COc2c(F)cccc2F)on1 (stereo not given)	Pf growth 96h 13µM
CCC1(C2=NCCN2)Cc2ccccc2O1 (stereo not given)	Pf growth 96h 7.6µM!
CC1Oc2ccccc2N(Cc2ccccc2F)C1=O (stereo not given)	Pf growth 96h inconclusive (no result: AMA1-RON2 inh)
COC(=O)[C@]12CCCCC=C1N(CCC1=CCCCC1)C(=O)[C@H](CC(=O)N1CCC(c3ccccc3)CC1)C2	none (no result: Sm TGR block, Pf growth 48h, NS1 inh, Pf growth 96h)
CCOc1ccc2c(c1)-c1c(ssc1=S)C(C)(C)N2C(=O)CSC1=NCCS1	AMA1-RON2 inh 10µM, Pf growth 48h inconclusive, NS1 inh inconclusive, Pf growth 96h 1.65µM
CCOC(=O)C1=C(O)/C(=C/c2ccccn2)SC1=Nc1ccc(Cl)cc1	Pf growth 48h 9.3µM
Cc1ccc(C(=O)N2CCN(c3ccc([N+](=O)[O-])c(NCc4ccco4)c3)CC2)cc1	Pf growth 48h inconclusive, Pf growth 96h 4.7µM
NS(=O)(=O)c1ccc(CCNC(=O)CSc2nc3ccsc3c(=O)n2C2CC2)cc1	none
COCCCC/C(=N\OCCN)c1ccc(C(F)(F)F)cc1	Pf growth 48h inconclusive, NS1 inh inconclusive, Pf growth 96h 12µM!
C=C[C@@H]1CN2CC[C@H]1C[C@H]2[C@H](O)c1ccnc2ccccc12	Pf growth 48h 0.135µM, Pf growth 96h 0.0536µM (no result: Sm TGR block, AMA1-RON2 inh, NS1 inh)
O=C(CSc1nc2[nH]ncc2c(=O)n1-c1ccccc1)N1CCCCCC1	Pf growth 96h 10µM (no result: AMA1-RON2 inh)
CC(=O)Nc1ccc(NC(=O)Cc2ccc(-c3ccccc3)cc2)cc1	none
COC(=O)C1=C(c2ccc3ccccc3c2)C[C@@H]2CC[C@H]1N2C(=O)NCc1ccc(C(F)(F)F)cc1	Pf growth 48h 8.28µM, Pf growth 96h inconclusive (no result: NS1 inh)
NC(=O)CCC(=O)N1CCCC(C(=O)c2ccc(C(F)(F)F)cc2)C1 (stereo not given)	Pf growth 96h 13µM
O=C(NC1CCc2ccccc21)c1cc(COc2c(F)cccc2F)on1 (stereo not given)	none
CCCCOc1ccc(OC(=O)Nc2cc(Cl)ccc2OC)cc1	Pf growth 48h inconclusive, NS1 inh inconclusive
CCN(CC)C(=O)C(=O)Nc1ccc(OC)c(Cl)c1	none
C=CC1CN2CCC1CC2[C@@H](OC(=O)c1ccc(OC)cc1)c1ccnc2ccccc12 (stereo not given in full)	Pf growth 48h 2.94µM
O=c1cccc2n1CC1CC2CN(Cc2c(F)cccc2Cl)C1 (stereo not given)	Pf growth 96h 9.28µM
CC(=O)Nc1cn(-c2ccccc2)nc1-c1ccccc1	none (no result: NS1 inh)
CC1CCN(CCCC(=O)c2ccc(F)cc2)CC1	Pf growth 96h inconclusive (no result: Sm TGR block, AMA1-RON2 inh, NS1 inh)
CCCC(O)(CCC)C(=O)NN(C(=O)CCl)c1ccccc1	Sm TGR block 11µM, Pf growth 48h inconclusive
CCOC(=O)CNS(=O)(=O)c1cc(-c2nnc(Nc3ccc4c(c3)OCO4)c3ccccc23)ccc1C	Pf growth 48h 2.3µM, NS1 inh inconclusive, Pf growth 96h inconclusive
COc1ccc(C(=O)NN/C(=N/S(=O)(=O)c2ccc(C)cc2)c2ccccc2)cc1	none
COc1cccc(C2=CC(c3ccc(N(C)C)cc3)n3ncnc3N2)c1 (stereo not given)	Sm TGR block inconclusive, Pf growth 48h 10µM (no result: AMA1-RON2 inh)
COc1cccc(CN(C(=O)c2cc3ccccc3oc2=O)C2CCS(=O)(=O)C2)c1 (stereo not given)	NS1 inh inconclusive, Pf growth 96h 6.6µM
CCCCNC(=O)CSc1nc2ccsc2c(=O)n1C1CCN(C(=O)OCC)CC1	Pf growth 48h inconclusive, Pf growth 96h 2.1µM
CC(C)CN(CCNC(=O)c1cc(-c2ccc(Cl)s2)nc2ccccc12)CC(C)C	none (no result: AMA1-RON2 inh, Pf growth 48h, NS1 inh, Pf growth 96h)
CSc1ccc(NC(=O)NCCCN2CCC(Cc3ccccc3)CC2)cc1	Pf growth 48h 8.3µM, Pf growth 96h inconclusive
O=[N+]([O-])c1ccc(N2CCNCC2)cc1NCc1ccco1	none
O=C(c1cc2nc(-c3ccco3)cc(C(F)(F)F)n2n1)N1CCN(c2ccccc2)CC1	Sm TGR block inconclusive, Pf growth 48h inconclusive, Pf growth 96h inconclusive
O=C1C(=O)N(CCN2CCOCC2)C(c2ccncc2)/C1=C(/O)c1ccc2c(c1)OCO2 (stereo not given)	Sm TGR block inconclusive, Pf growth 96h 8.3µM
Cc1cccc(C(=O)N2CCN(c3ccc([N+](=O)[O-])c(NCc4ccco4)c3)CC2)c1	AMA1-RON2 inh inconclusive, Pf growth 48h inconclusive, Pf growth 96h 12µM
CC(=O)N1CCC(O)(c2cccc(C(F)(F)F)c2)CC1	none
O=C1C(=O)N(CCCn2ccnc2)C(c2ccc(Br)cc2)/C1=C(\O)c1ccc2c(c1)OCCO2 (stereo not given)	Pf growth 96h 9.3µM
O=C(Oc1ccc2ccc(=O)oc2c1)c1ccc([N+](=O)[O-])cc1	none
Cc1ccc(S(=O)(=O)Nc2ccc(F)c(F)c2O)cc1	none (no result: Sm TGR block, Pf growth 48h, NS1 inh, Pf growth 96h)
O=c1c2ccccc2nc(CSc2ncnc3nc[nH]c23)n1-c1cccc(C(F)(F)F)c1	Pf growth 48h inconclusive (no result: Pf growth 96h)
